pCIP destab = lowers stability of the mouse p/CIP coactivator protein. Q05BA5. F442A p/CIP-EGFP cells, EGFP fluorescence, 16 h. decrease of EGFP signal, % at 10 µM. actives 0.01% (n = 290,000). AID 1984;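 active means EGFP signal decrease of at least 30% at 10 µM or well 3 SD below plate mean, unless failing retest; inactive means the rest, including hits failing retest or dose response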
HDAC3 inh = inhibitors of human histone deacetylase 3 | inhibition, % at 8.3 µM | recombinant HDAC3, fluorogenic peptide/trypsin coupled, fluorescence | AID 2718 | actives 0.15% (n = 320,000) | O15379; in the data active means inhibition above about 26%, passing the limit was not always enough; inconclusive means no clear call, values can overlap the other calls
SUMO Mot1 rescue = blocks SUMOylation pathway, rescuing yeast Mot1-301 growth | S. cerevisiae Mot1-301 growth rescue, ATP luminescence, 38.5C; percent above DMSO median, 100 means doubled | growth rescue, % at 18.8 µM | actives 1% (n = 320,000) | AID 2716;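 active means every valid replicate shows activation above 250% relative to neutral control wells; inactive means the rest, any valid replicate at or below 250%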;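 further: OY570 slx delta 5 strain wells were the positive control but not used for scaling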
GASC-1 inh = inhibitors of human GASC-1 (JMJD2C) demethylase; inhibition, % at 2.35 µM; GST-JMJD2C(1-420) H3K9me3 demethylation, DELFIA europium; Q9H3R0; actives 0.069% (n = 330,000);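 active means more than half of a compound's replicate wells show inhibition beyond 50%, single wells judged on their own value; inconclusive means some, but no more than half, of replicates pass 50% inhibition; inactive means no replicate passes 50% inhibition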;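 further: signal counts dimethyl H3K9 product captured on neutravidin plate; 0% = median of DMSO wells and 100% = 0.3 times that DMSO median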
Target sequence (Q9H3R0 1-420 limits assumed): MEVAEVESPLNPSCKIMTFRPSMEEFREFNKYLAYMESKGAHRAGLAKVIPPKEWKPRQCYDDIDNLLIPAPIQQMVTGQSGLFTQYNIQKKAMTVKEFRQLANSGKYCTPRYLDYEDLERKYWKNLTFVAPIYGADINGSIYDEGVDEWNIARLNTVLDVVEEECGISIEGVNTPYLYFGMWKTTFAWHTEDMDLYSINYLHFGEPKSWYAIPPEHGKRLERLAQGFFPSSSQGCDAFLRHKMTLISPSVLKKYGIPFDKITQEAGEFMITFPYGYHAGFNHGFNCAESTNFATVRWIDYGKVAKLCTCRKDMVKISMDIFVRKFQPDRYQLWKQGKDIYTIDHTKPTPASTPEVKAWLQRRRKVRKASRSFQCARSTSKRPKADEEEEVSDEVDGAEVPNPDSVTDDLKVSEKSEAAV
PvdQ inh = P. aeruginosa PvdQ acylase inhibition; inhibition, % at 10 µM; purified PvdQ acylase, fluorescence plate reader; actives 0.063% (n = 340,000); in the data active means inhibition above about 30%, passing the limit was not always enough; inconclusive means no clear call, values can overlap the other calls;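 further: 0% = vehicle neutral wells and 100% = reference inhibitor wells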
PHOSPHO1 inh = PHOSPHO1 (human) inhibition; actives 1.1% (n = 290,000); recombinant PHOSPHO1, absorbance phosphatase assay; inhibition, % at 13.3 µM; AID 1565; in the data active means inhibition above about 60%
Target sequence (Q8TCT1 whole entry, looked up): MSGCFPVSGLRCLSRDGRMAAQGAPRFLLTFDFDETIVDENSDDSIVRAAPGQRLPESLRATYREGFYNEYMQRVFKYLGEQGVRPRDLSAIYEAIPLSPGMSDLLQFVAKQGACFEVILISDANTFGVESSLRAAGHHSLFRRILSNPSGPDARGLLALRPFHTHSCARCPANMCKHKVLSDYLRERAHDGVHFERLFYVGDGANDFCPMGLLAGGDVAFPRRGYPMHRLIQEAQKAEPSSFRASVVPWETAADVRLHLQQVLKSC
Starred values were filed as active, the others as inactive; i = inactive; ? = inconclusive; . = not tested or not shown. A selection: hits, their analogues and other compounds. The true share with any hit is near 2.2%.

SMILES	pCIP destab	HDAC3 inh	SUMO Mot1 rescue	GASC-1 inh	PvdQ inh	PHOSPHO1 inh
CCCCC(=O)Nc1nc(C)c(-c2csc(Nc3cc(OC)ccc3OC)n2)s1	9.7	6.6	-4.9	2.3	9.3	69.5*
COc1ccc(N2CCN(C(=O)c3ccc(Br)o3)CC2)cc1	3.8	8.3	-7.4	-8.9	42.5*	47.5
COc1ccc(CCNC(=O)CCC(=O)N2CCOc3ccc(Cl)cc32)cc1OC	2.9	2.4	3.7	-3.6	-2.8	33.4
O=C1/C(=C\c2ccc(-c3ccccc3Cl)o2)SC(=S)N1CC1CCCO1 (stereo not drawn)	0.2	-9.5	5.1	3.4	-5.7	81.3*
CCOc1ccc(NC(=O)CN(C)CC(=O)Nc2cc(Cl)ccc2C#N)cc1OCC	-4.4	-0.8	-20.8	59.8*	-2.4	-11.5
CCC1CC2(C)NC(=O)c3c(sc4c3CC(C)(C)OC4)N2C1=O (stereo not drawn)	-8.0	.	.	-14.9	-8.3	84.4*
COC(=O)c1c(NS(C)(=O)=O)sc2c1CCCC2	4.3	4.3	-8.4	2.3	-7.0	24.2
CCCc1cc(=O)oc2c3c(cc(OCC(=O)NCCCn4ccnc4)c12)OC(C)(C)CC3	2.7	-143.4	411.6*	-3.4	-5.8	13.1
C[C@@H](CN1CCC(Cc2ccccc2)CC1)[C@@H](O)c1ccc(O)cc1	.	0.2	331.8	.	-9.9	.
S=c1[nH]nc(CSc2nc3ccccc3s2)n1C1CCCCC1	-9.6	14.4	14.5	3.6	-4.2	96.2*
CCn1c(SCC(=O)c2ccc3c(c2)Cc2ccccc2-3)nnc1-c1ccc(N)cc1	-12.9	3.3	139.1	-11.8	4.3	7.4
COc1ccc(N2C(=O)C(CN3CCN(C)CC3)C2c2ccccc2)cc1 (stereo not drawn)	-1.2	0.0	3.0	-15.5	0.8	45.4
CC(C)CCN(C(=O)C1=COCCO1)c1c(N)n(Cc2ccccc2)c(=O)[nH]c1=O	.	2.7	-12.4	74.9*	9.0	.
CN(Cc1ccccn1)C(=O)C1CCC(=O)N(Cc2cccc(F)c2)C1 (stereo not drawn)	-2.7	0.0	12.8	0.9	-14.0	17.0
O=C(NCCN1CCCC1)c1ccc(Cn2c(=S)[nH]c3cc4c(cc3c2=O)OCO4)cc1	0.3	8.0	.	4.6	-10.5	71.1*
Cc1c(NC(=O)C(=O)/C=C(\O)c2ccc(Cl)cc2)c(=O)n(-c2ccccc2)n1C	1.7	-9.1	293.8*	-7.7	7.2	-4.4
CCOc1cc(CNS(=O)(=O)c2ccc3c(c2)CC(=O)N3C)cc(OCC)c1OCC	-7.4	-1.2	191.7	-3.4	-13.1	64.9*
COc1ccc(N(CC(=O)NC2CC3CCC2C3)S(=O)(=O)c2ccc(C)c([N+](=O)[O-])c2)cc1 (stereo not drawn)	8.9	11.1	-3.6	0.2	-11.5	16.0
CC(C)(C)OC(=O)C[C@@H]1C/C=C\C[C@@H](CC(=O)NCCO)C(=O)NC[C@@H](c2ccccc2)OC1=O	.	6.4	-11.4	2.3	3.7	.
CC1=CC(=C2C=CC(=O)C=C2)C=C(C)N1C	8.5	.	.	-0.4	.	40.4
O=C(O)c1ccc(-n2c(-c3ccccc3)n[nH]c2=S)cc1	-3.5	-1.2	8.4	3.8	-7.4	-15.6
CC(=O)c1cc(C#N)c(SCc2ccncc2)nc1C	-1.4	6.4	-5.4	-22.2	-8.5	69.4*
COc1ccc(CC(=O)NNS(=O)(=O)c2ccc(F)cc2)cc1	-2.2	1.0	-3.7	11.7	-11.9	27.5
COc1cccc(CNS(=O)(=O)c2ccc3c(c2)CCN3C(=O)C2CC2)c1	-9.5	0.5	.	-3.1	-10.0	-15.8
Fc1ccc2[nH]c3c(N4CCc5ccccc5C4)ncnc3c2c1	-36.9	.	122.0	3.8	.	27.3
SMILES	pCIP destab	HDAC3 inh	SUMO Mot1 rescue	GASC-1 inh	PvdQ inh	PHOSPHO1 inh
O=C(/C=C/c1ccco1)Nc1ccccc1C(=O)Nc1cccc(C(=O)O)c1	-6.3	.	1.2	5.5	-10.5	28.1
Cc1ccccc1Nc1nnc(SCC(=O)NCc2ccco2)s1	-11.7	-3.2	.	1.4	-3.3	86.6*
CC1CCCCN1CC(=O)c1c(N)n(Cc2ccccc2)c(=O)n(C)c1=O (stereo not drawn)	-23.5	1.3	-10.3	.	-4.8	13.3
CC(NC(=O)NC(=O)c1cccc([N+](=O)[O-])c1)C1CC1 (stereo not drawn)	-18.5	1.8	9.9	21.3	-11.6	75.4*
Oc1ccc(Nc2nc3ccccc3nc2Nc2ccc(O)cc2)cc1	-31.9	4.8	4.3	-1.6	-8.3	99.8*
Nc1scc2c(C(=O)N/N=C/c3ccc(Cl)cc3)nn(-c3ccccc3)c(=O)c12	6.4	3.3	-14.5	20.1	-3.2	101.1*
S=c1[nH]nc(COc2ccccc2)n1C1CCCCC1	-6.0	4.6	1.9	2.2	8.8	65.5*
CCOC(=O)CC(=O)CSc1nnc2sc3ccccc3n12	-11.3	-6.0	-0.4	-0.6	-13.0	63.7*
CCC(C)[C@H](N)c1nnc(SCC(=O)c2ccc(Cl)cc2)o1 (stereo partly drawn)	-6.9	-0.3	-6.0	2.3	-6.5	78.7*
Cc1ccc(CCN2CC(C(=O)NC3CCCCC3)CC2=O)cc1 (stereo not drawn)	-2.4	1.1	-2.2	5.0	0.9	29.8
O=C(NC1CCCC1)C(=O)N(c1ccccc1F)C(C(=O)NCC1CCCO1)c1cccs1 (stereo not drawn)	-5.0	3.8	1.2	-3.8	-14.3	40.7
CC(Nc1nc(-c2ccc3c(c2)NC(=O)CO3)cs1)c1ccccc1 (stereo not drawn)	2.6	35.6*	1.1	-22.5	6.0	27.5
COc1ccc(OC)c(NC(=O)C2CC(/C=C/c3ccccc3)=NO2)c1 (stereo not drawn)	-13.2	5.0	1.2	-0.9	-11.8	15.6
CC(C)NC(=O)CC1(C(=O)NCc2ccc(Cl)cc2)CCCC1	2.7	-6.7	302.1*	0.6	-18.8	32.6
CCc1ccc(-n2c(SCC(=O)c3ccc4c(c3)NC(=O)CO4)nc3ccccc3c2=O)cc1	-15.1	4.6	.	-8.3	-16.9	60.0*
COc1ccc(OCC(=O)NNC(=S)NC(=O)c2ccc([N+](=O)[O-])cc2)cc1	-3.7	5.0	0.6	7.7	-5.5	-34.2
O=C(COc1ccc(Br)cc1Cl)c1ccc[nH]1	-0.3	2.6	13.3	5.2	4.8	41.7
COc1cc(S(=O)(=O)N(Cc2ccccc2)CC2CCCO2)ccc1-n1cnnn1 (stereo not drawn)	-8.9	-2.0	-1.8	16.2	-9.0	47.1
Cc1ccc[n+](CC(=O)c2ccc(Br)cc2)c1C	4.3	-6.9	-4.8	-13.2	-0.5	44.1
COc1cccc(/C=N/n2c(=S)n(C)c3ccccc32)c1OC	-9.9	10.3	16.0	7.5	-10.4	73.3*
COc1ccc(N2C(=O)CC(Cc3ccccc3)C2=O)cc1 (stereo not drawn)	-21.3	-20.6	87.8	-0.4	-18.2	-8.4
Fc1ccc2cc(-c3ccccc3)ncc2c1	.	-5.3	121.9	21.2	9.4	.
O=c1c(-c2ccc(F)cc2)[n+]([O-])c2ccccc2n1OCc1ccccn1	5.6	-3.7	112.2	-13.7	0.2	-21.6
CCN(CC)c1ccc(NC(=O)CN2CCN(S(=O)(=O)c3cc(Cl)ccc3OC)CC2)cc1	-1.3	9.3	-14.9	3.6	-8.0	93.0*
O=C(/C=C/c1ccccc1Cl)c1cccnc1	-12.1	5.6	274.7*	4.1	-8.6	21.9
O=C(O)CSc1nnc(CSc2nc3ccccc3s2)n1-c1ccccc1	-5.3	-4.0	33.0	19.1	-2.1	-49.4
O=C(CN(Cc1ccco1)C(=O)CNS(=O)(=O)c1ccccc1)NCc1ccccc1	-5.3	5.2	-1.7	5.4	-15.9	0.1
CCn1c(SCC(=O)c2ccc(O)c(O)c2)nnc1-c1ccc(C)cc1	-2.6	1.3	2.4	2.2	-8.2	81.3*
O=C(NC(=S)Nc1ccccc1Cl)c1ccco1	-8.4	-1.2	355.3*	-14.9	-10.9	-22.0
N#Cc1c2ccc(OCC(N)=O)cc2n2ccccc12	-8.4	-11.8	370.9*	96.4	-9.2	45.6

Screens: PubChem, several laboratories
